Experimental data from PubChem BioAssay (NCI).
The panel holds about 79,000 compounds, 15% with a hit somewhere; the sample as a whole holds those more often. Cut-off read from the data, not from the text of the source: active = growth inhibition above about 70%; inactive = the rest.

What was measured:
[1] = NCI Yeast Anticancer Drug Screen. Data for the rad50 strain (AID 155);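 note: 0% = growth of vehicle-only cultures of the same strain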; settings: S. cerevisiae rad50 strain growth inhibition; at 50.0 µM; stronger effect = higher value
How it was run: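 Readout: growth inhibition relative to vehicle-treated cultures. Compound exposure was carried out in a genetically defined yeast strain deficient in DNA damage repair.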

[2] = NCI Yeast Anticancer Drug Screen. Data for the mec2-1 strain (AID 157); settings: S. cerevisiae mec2-1 strain, at 50.0 µM, stronger effect = higher value
How it was run: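 Mutant yeast (mec2-1) grown with compound; growth inhibition relative to vehicle control reported.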

[3] = NCI Yeast Anticancer Drug Screen. Data for the sgs1 mgt1 strain (AID 161);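 note: 0% = growth of cultures given vehicle only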; settings: S. cerevisiae sgs1 mgt1 strain, at 50.0 µM, stronger effect = higher value
How it was run: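 Compounds are added to genetically altered yeast, and growth is compared with cultures given vehicle alone to give percent inhibition.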

[4] = NCI Yeast Anticancer Drug Screen. Data for the cln2 rad14 strain (AID 165);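 note: 0% = growth equal to vehicle treated cultures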; settings: S. cerevisiae cln2 rad14 strain, at 50.0 µM, stronger effect = higher value
How it was run: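 Readout is yeast growth inhibition versus vehicle-treated controls, using a strain with cln2 and rad14 alterations exposed to compound.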

[5] = NCI Yeast Anticancer Drug Screen. Data for the bub3 strain (AID 167); settings: S. cerevisiae bub3 mutant strain, at 50.0 µM, stronger effect = higher value
How it was run: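 Readout: yeast growth inhibition, expressed relative to vehicle-only wells. The test organism is a mutant strain from a panel with lesions in DNA repair or checkpoint genes.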

[6] = NCI Yeast Anticancer Drug Screen. Data for the mlh1 rad18 strain (AID 175); settings: S. cerevisiae mlh1 rad18 strain growth inhibition; at 50.0 µM; stronger effect = higher value
How it was run: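 Genetically defined yeast (DNA repair-deficient) exposed to compounds; growth inhibition determined relative to vehicle.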

Measured: growth inhibition

COc1cccc(-c2cc(=O)c3cc(N4CCCC4)ccc3[nH]2)c1
inactive: [1] -26.3% | [2] -15.2% | [3] -19.9% | [4] 8.6% | [5] -21.6% | [6] -19.1%

Nc1nc(C2CCCC2)c(Br)c(=O)[nH]1
inactive: [1] -24.2% | [2] -3.75% | [3] -17.4% | [4] 2.45% | [5] 2.7% | [6] -8.75%

CCOC(=O)c1c[nH]c2ccccc2c1=O
inactive: [1] 1.65% | [2] -8.95% | [3] -0.35% | [4] -16% | [5] -7.9% | [6] 2.2%

CN(C)c1ccc([Si](c2ccc(N(C)C)cc2)c2ccc(N(C)C)cc2)cc1
inactive: [1] -18.5% | [2] 3.65% | [3] -19.1% | [4] -28.8% | [5] -1.1% | [6] 23.4%

NC(N)=NNC(=O)C(=O)O
inactive: [1] -4.5% | [2] -7.9% | [3] 3.85% | [4] -19.5% | [5] -7.6% | [6] 7.9%

CC1COCC(C)N1CC(OCc1ccccc1)c1ccccc1 (stereo unspecified)
inactive: [1] -5.7% | [2] -2.2% | [3] -15.4% | [4] -52.2% | [5] -7.9% | [6] -15.5%

CCOC(=O)C1C(c2ccc(Br)cc2)N(Cc2ccccc2)C(c2ccc(Br)cc2)C(C(=O)OC)S1(=O)=O (stereo unspecified)
inactive: [1] -42.2% | [2] -49.5% | [3] -16.6% | [4] -25.1% | [5] -21.4% | [6] -22.1%

O=c1[nH]c(=O)n(C2OC(CO)C(O)C2O)cc1OCCCc1ccccc1 (stereo unspecified)
inactive: [1] -23.1% | [2] -1.8% | [3] 16.4% | [4] 31.2% | [5] -5.45% | [6] 8.75%

N#CC12CC=C(c3ccccc3)N=C1NC(c1ccccc1)=CC2 (stereo unspecified)
inactive: [1] -25.9% | [2] -35.5% | [3] -31.7% | [4] -38.4% | [5] -1.65% | [6] -34.1%

CC(C)(C)CC(C)(C)N
inactive: [1] -2.65% | [2] -4.8% | [3] -16.9% | [4] -41.5% | [5] -2.35% | [6] 20.6%

CC(C)(C)c1ccc(-c2nc3ccc(Cl)cc3c(=O)o2)cc1
inactive: [1] -26.6% | [2] -24.5% | [3] -7.85% | [4] -48.3% | [5] -17.6% | [6] 0.45%

CCOC(=O)CCC(=O)OCC
inactive: [1] 21.6% | [2] 7.05% | [3] 0% | [4] 16.9% | [5] 9.85% | [6] 10.6%

CC(=O)c1cnn(C(N)=O)c1C
inactive: [1] -42.6% | [2] -18.5% | [3] -23.7% | [4] -46.5% | [5] 13.5% | [6] -5.75%

C=C(C)C(O)CC (stereo unspecified)
inactive: [1] 24.6% | [2] -30.7% | [3] 15.3% | [4] 4.3% | [5] 10.9% | [6] 20.4%

Oc1ccc(-c2cc(-c3c(O)cc(O)cc3O)on2)cc1
inactive: [1] 4.25% | [2] -1.45% | [3] -17.4% | [4] -2.85% | [5] -7.45% | [6] 9.35%

O=C1c2ccccc2C(=O)C1(c1ccccn1)[N+](=O)[O-]
inactive: [1] 5.55% | [2] 1.45% | [3] -0.2% | [4] 2% | [5] 13.6% | [6] 3.95%

CCCCCCCCCCCC[N+]12CC[N+](C)(CC1)CC2
inactive: [1] 16.2% | [2] -24.4% | [3] -10.7% | [4] -49% | [5] -27.6% | [6] -15.6%

NC(=O)NC(=O)N/N=C/c1ccccc1
inactive: [1] 23.2% | [2] 2.4% | [3] 2.8% | [4] 4.15% | [5] 7.6% | [6] 14.9%

NC(=O)NNc1ccccc1
inactive: [1] 3.6% | [2] 6.2% | [3] -1.85% | [4] -16.4% | [5] -7.2% | [6] -29.2%

Cc1cc2nc(N3CCOCC3)n(C3OC(CO)C(O)C3O)c2cc1C (stereo unspecified)
inactive: [1] -6.6% | [2] 5.75% | [3] 23.2% | [4] 1.55% | [5] -8.95% | [6] 3.95%

NC(=O)Nc1ccc(Cl)cc1[N+](=O)[O-]
inactive: [1] -4.35% | [2] -8.5% | [3] 17.6% | [4] -46.5% | [5] -6.45% | [6] -7.1%
